# MsrA inhibitor: inhibitors of bovine MsrA; hit rate 0.75% among 360,000; inhibition, % at 15.5 µM; purified bovine MsrA, absorbance read-out; AID 651718; in the data active = inhibition above about 4.5%;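 also: 0% = vehicle wells with enzyme and 100% = reference inhibitor wells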
# MOR-DOR inv ag: mu-delta opioid heterodimer inverse agonism | cell-based MOR-DOR heterodimer luminescence | inhibition, % at 9.3 µM | hit rate 0.21% among 340,000 | AID 504357; in the data active = inhibition above about 22%, passing the limit was not always enough;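 also: 0% = cells with DMSO and 100% = wells without cells with DMSO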
# Target sequence (P35372 whole entry, looked up): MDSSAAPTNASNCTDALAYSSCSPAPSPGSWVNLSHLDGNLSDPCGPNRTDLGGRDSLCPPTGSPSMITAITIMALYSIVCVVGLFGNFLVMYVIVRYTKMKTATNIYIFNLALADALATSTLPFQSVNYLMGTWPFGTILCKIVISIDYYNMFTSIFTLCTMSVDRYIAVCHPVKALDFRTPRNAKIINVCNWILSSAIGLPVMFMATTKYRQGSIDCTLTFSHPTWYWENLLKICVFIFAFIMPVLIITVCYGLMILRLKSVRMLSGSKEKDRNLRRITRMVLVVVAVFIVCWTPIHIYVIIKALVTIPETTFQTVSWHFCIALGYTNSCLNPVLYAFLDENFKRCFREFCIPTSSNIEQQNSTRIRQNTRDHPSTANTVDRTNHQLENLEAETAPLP
# Target sequence (P41143 whole entry, looked up): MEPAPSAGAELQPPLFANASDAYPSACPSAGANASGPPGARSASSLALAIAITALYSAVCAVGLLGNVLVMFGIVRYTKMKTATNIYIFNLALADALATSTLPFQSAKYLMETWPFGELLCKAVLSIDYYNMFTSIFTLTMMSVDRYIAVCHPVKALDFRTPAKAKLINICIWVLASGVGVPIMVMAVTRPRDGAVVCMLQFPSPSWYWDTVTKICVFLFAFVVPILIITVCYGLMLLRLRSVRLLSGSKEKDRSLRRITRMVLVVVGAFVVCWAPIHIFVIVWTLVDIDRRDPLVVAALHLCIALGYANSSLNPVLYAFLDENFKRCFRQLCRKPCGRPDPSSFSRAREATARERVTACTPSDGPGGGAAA
# HTR5A ag: HTR5A agonism, opioid heterodimer counter-screen; HTR5A agonist assay, luminescence, cell-based; activation, % at 9.3 µM; hit rate 0.61% among 340,000; AID 504692; in the data active = activation mostly above about 9.5%, no sharp cut-off; inactive = mostly below about 7.6%;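 also: 0% = cells with vehicle only and 100% = reference agonist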
# MOR-DOR ag: agonists of human mu-delta opioid receptor heterodimerization | cells, OPRM1-OPRD1 heterodimerization, luminescence | P35372+P41143 | activation, % at 9.3 µM | hit rate 0.3% among 340,000; in the data active = activation above about 18%;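 also: 0% = vehicle-treated cells and 100% = reference agonist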
# HTR5A inv ag: counter-screen for OPRM1-OPRD1 inverse agonists: human HTR5A inverse agonism; P47898; inhibition, % at 9.3 µM; HTR5A cell line, luminescence; AID 504634; hit rate 0.083% among 340,000; in the data active = inhibition mostly above about 23%, no sharp cut-off; inactive = mostly below about 18%;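 also: 0% = cells with DMSO and 100% = no-cell wells with DMSO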
# MsrA act: bovine methionine sulfoxide reductase A activation. purified bovine MsrA, absorbance read-out. activation, % at 10.6 µM. hit rate 0.3% among 360,000; in the data active = activation above about 7.5%;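 also: 0% = vehicle and 100% = reference activator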
# MOR-DOR inv conf: confirmation of human OPRM1-OPRD1 heterodimerization inverse agonists | cells expressing OPRM1/OPRD1 heterodimer, luminescence | inhibition, % at 9.3 µM | hit rate 20% among 580 | AID 504900 | shares compounds with MOR-DOR inv ag; in the data active = inhibition above about 32%;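 also: 0% = cells with DMSO and 100% = wells lacking cells with DMSO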
# HTR5A inv count: HTR5A inverse agonism, opioid heterodimer counter-screen | shares compounds with MOR-DOR inv ag | HTR5A-expressing cells, luminescence | inhibition, % at 9.3 µM | AID 504914 | 580 tested, under 10 active; call rule not given here;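 also: 0% = cells with DMSO and 100% = no-cell wells with DMSO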
# Starred values were filed as active, the others as inactive; i = inactive; . = no result shown. This is a sample that favours compounds with a hit; in the whole collection about 1.9% have one here.
SMILES,MsrA inhibitor,MOR-DOR inv ag,HTR5A ag,MOR-DOR ag,HTR5A inv ag,MsrA act,MOR-DOR inv conf,HTR5A inv count
COc1ccc(C(=O)NCCNc2nc3cc(C)cc(C)c3cc2C#N)c(OC)c1,-1,.,.,.,.,.,.,.
O=c1[nH]c(-c2ccccn2)nc2sc(-c3ccccc3)cc12,1,33*,2,-6,-6,-1,6,2
Cc1ccc2nc(-c3cccc(Cl)c3)c(Cc3ccsc3)n2c1,1,.,.,.,.,.,.,.
Cc1cccc(CN2CCSCCS2(=O)=O)c1,1,.,.,.,.,.,.,.
O=C(O)c1ccc2nc3c(nc2c1)-c1ccccc1C3=O,3,42*,11,-9,22,1,46*,12
Cc1nc([N+](=O)[O-])cn1CC(Cl)Cn1cc([N+](=O)[O-])nc1C,2,.,.,.,.,.,.,.
CN(c1ccccc1C(=O)Nc1ccc(S(=O)(=O)N2CCOCC2)cc1)S(=O)(=O)c1ccccc1,1,33*,3,-6,5,-8,-3,-15
CCOC(=O)CC1(C)Oc2ccccc2N1S(=O)(=O)c1ccc(C)cc1 (stereo not given),2,.,.,.,.,.,.,.
CCNC(=S)NNc1nnc(-c2ccccc2)c(-c2ccccc2)n1,1,50*,2,-10,17,-8,29,8
CC(=O)C1=C(C)N(Cc2ccc(Br)cc2)C(=S)NC1c1cccc(Br)c1 (stereo not given),1,.,.,.,.,.,.,.
CN(C)C(=O)CSc1n[nH]c(=O)n1CCc1ccccc1,-1,38*,-2,-6,3,-4,-58,-3
Cc1ccc(S(=O)(=O)N=Nc2c(O)[nH]c3ccccc23)cc1C,-1,47*,-2,-9,25,-7,-55,1
COc1ccc(-c2nc(CN3CCC(c4ccccc4)CC3)c(C)o2)cc1OC,0,-22,4,4,6,-3,.,.
O=S(=O)(Cc1ccccc1)N(O)c1ccccc1,-1,43*,-2,-7,6,-3,-11,0
O=C(CCC(=O)OCC(=O)c1cccc([N+](=O)[O-])c1)Nc1cccc(Cl)c1Cl,1,69*,-6,-11,30,2,64*,24
Cn1nnc(NC(=S)NC(=O)c2ccc3ccccc3c2)n1,-1,.,.,.,.,1,.,.
CCCCOCC1CN(Cc2ccccc2OC)S(=O)(=O)c2cc(Cl)ccc2O1 (stereo not given),0,.,.,.,.,.,.,.
NC1=NC(=O)/C(=C/c2cn(CCC(=O)O)nc2-c2ccc(Cl)cc2)S1,4,8,2,-1,-8,-4,.,.
O=C1Nc2ccccc2C1=NN1CCCCCC1,2,38*,-5,-7,20,-2,26,-2
Cc1ccc(C(=O)COC(=O)c2cnccn2)cc1[N+](=O)[O-],0,54*,-7,-11,19*,-7,33*,17
CSc1ccccc1C(=O)NCC(c1ccco1)N(C)C (stereo not given),0,5,8,-1,-24,-2,.,.
C[C@H]1CN(c2ccc(N3CCNC[C@@H]3C)cc2C#N)CCN1Cc1ccccc1,0,.,.,.,.,.,.,.
CC(=O)c1sc(N2CCOCC2)nc1-c1ccccc1,1,-7,0,2,14,-3,.,.
COc1cc(OC)cc(C(=O)NC(=S)Nc2nnn(C)n2)c1,1,41*,-1,-8,1,3,25,7
CS(=O)(=O)Nc1ccc(C(=O)NCCSCc2ccccc2)cc1,2,11,4,-2,0,2,.,.
SMILES,MsrA inhibitor,MOR-DOR inv ag,HTR5A ag,MOR-DOR ag,HTR5A inv ag,MsrA act,MOR-DOR inv conf,HTR5A inv count
Cc1ccc(C(=O)COC(=O)CNC(=O)Cc2ccccc2)cc1[N+](=O)[O-],0,57*,-6,-14,29,-3,-46,-25
Cc1ccc(S(=O)(=O)N2CCCc3nc(-c4ccc(Br)cc4)ccc32)cc1,0,.,.,.,.,.,.,.
CCNC(=S)NNC(=O)CSc1nc2ccccc2n1C,0,38*,-3,-8,7,-4,-15,17
CCOC(=O)C(=O)NNc1ccc(C)cc1,1,31*,1,-6,-2,-2,-1,19
COc1ccc(CNS(=O)(=O)c2cc(Br)ccc2Br)c(OC)c1,0,.,.,.,.,.,.,.
C[C@@H]1CN(C(=O)OC(C)(C)C)CCN1c1ccc(N2CCS(=O)(=O)CC2)c(C#N)c1,0,.,.,.,.,.,.,.
O=C(C1=C(O)C(=O)N(CCN2CCOCC2)C1c1ccco1)c1cc2ccccc2o1 (stereo not given),2,34*,1,-6,-4,-3,-102,-40
Cc1ccc2nc(NC(=O)CS(=O)(=O)Cc3ccccc3)sc2c1,1,-15,-3,3,9,-2,.,.
CCOC(=O)C(OC(=O)c1sc(=S)n(C)c1C)C(C)=O (stereo not given),2,39*,-1,-7,4,-3,22,18
O=C(COC(=O)c1ccccn1)c1cccc(Br)c1,-1,37*,-2,-7,17,-7,14,9
Cc1ccc(C(=O)CNc2ccc(C)cc2C)cc1,0,26*,3,-5,-6,-3,1,20
C[C@H](CO)N1C[C@H](C)[C@@H](CN(C)C(=O)Nc2cccc(C(F)(F)F)c2)OCc2cn(nn2)CCCC1=O,0,.,.,.,.,.,.,.
CC(C)OC(=O)C(=O)NNc1ccccc1,-1,24*,-3,-3,8,-2,4,3
Cc1ccccc1C(=O)N[C@H](C(=O)N1CCC[C@H]1C(=O)NCCc1ccccc1Cl)C1CCCCC1,0,.,.,.,.,.,.,.
CC(C)(C)C(=O)NC(=S)NNC(=O)c1ccc(Cl)cc1Cl,2,39*,-4,-8,13,-1,15,17
Cc1ccc2[nH]c(O)c(N=Nc3ccccc3C)c2c1,1,32*,3,-5,1,-2,4,4
CC(=O)C1=C(c2ccccc2)N(C(C)=O)n2c(C)nnc2S1,1,86*,-2,-17,5,-2,16,12
COc1ccc(S(=O)(=O)NNc2nc(C)cc(C)n2)cc1[N+](=O)[O-],0,46*,2,-8,0,1,54*,2
O=c1c(-c2ccccc2)c(O)c2c(n1-c1ccccc1)CCCC2,2,-4,0,1,15,-2,.,.
CCOC(=O)[C@]12CCCC=C1N(Cc1ccccc1)C(=O)[C@H](CC(=O)NCCCN1CCCC1=O)C2,-1,.,.,.,.,.,.,.

# High-throughput results as filed in PubChem BioAssay.
